{
  "source": "the supplement of paper PMC10105736",
  "binders": {"B1": {"name": "Sod3 (protein)", "chain": "MMQYLVVSLALCATICSAAQTRNMPIQAIAYLIGPVQSDNTQVKGNVTFTQNDCGQNVHVRVQLEGLKEGKHGFHIHEKGDLTNGCISMGAHYNPDKVDHGGPDHEVRHVGDLGNLEANSTGIIDVTYTDQVITLTGKLGIIGRGVVVHELEDDLGLGNHTDSKKTGNAGGRIACGVIGIK"}, "B2": {"name": "Cdlc2 (protein)", "chain": "MSDRKAVIKNADMSEEMQQDAVDCATQALEKYNIEKDIAAFIKKEFDKKYNPTWHCIVGRNFGSYVTHETRHFIYFYLGQVAILLFKSG"}, "B3": {"name": "Edg78E (protein)", "chain": "MYKYLFCLALIGCACADNINKDAQIRSFQNDATDAEGNYQYAYETSNGIQIQEAGNANGARGAVAYVSPEGEHISLTYTADEEGYHPVGDHLPTPPPVPAYVLRALEYIRTHPPAPAQKEQQ"}, "B4": {"name": "Arr1 (protein)", "chain": "MVVNFKVFKKCSPNNMITLYMNRRDFVDSVTQVEPIDGIIVLDDEYVRQNRKIFVQLVCNFRYGREDDEMIGLRFQKELTLVSQQVCPPQKQDIQLTKMQERLLKKLGSNAYPFVMQMPPSSPASVVLQQKASDESQPCGVQYFVKIFTGDSDCDRSHRRSTINLGIRKVQYAPTKQGIQPCTVVRKDFLLSPGELELEVTLDKQLYHHGEKISVNICVRNNSNKVVKKIKAMVQQGVDVVLFQNGQFRNTIAFMETSEGCPLNPGSSLQKVMYLVPTLVANCDRAGIAVEGDIKRKDTALASTTLIASQDARDAFGIIVSYAVKVKLFLGALGGELCAELPFILMHPKPSRKAQLEAEGSIEA"}, "B5": {"name": "Sry-alpha (protein)", "chain": "MEQLLAQLHTCSELIAEGYSSTGNIGWLNEFCATFLDFASDLKARLPEVAPSGANLDVETIFLCLTQVVTCITHLERTISMEAPHMTRQHFLDRLDWCLRRLLVSLTQLEGNVTPVKNLEDHSFVELMDLALDHLDDYMEKLAQQRNNSLHILEESFTEDTYQLASIVNHIVRHALAFANVAIHSDKKALTALCETLLAECATFHEEAGEPNSGHRKLEALSLERALYALESFLNEALLHLLFVSLIDLENASVEKLKDALQRDPAGAQELISAFDTNMDRIQQIGVLAIAFSQDIKTKTIVRSCLASLESLDACIVPALQLPESTSSAHHAEVLQEHFNQELLIFRNVIHEIIDSCSLINNYLDMLGERIHVQDKSHLKLIVQRGGVVVDHFRLPVNYSGLSEDGKRVHKDLILILRECQAVVNLDVPVDPKRIVKRLKILYSVLAKLRDLICRDNLEPDSSVASEAQVPSSATRTFVRSSRSFGKRHRSFVKQTGNCSVFGPQDSLAESGHSESDLISFQITEILRLD"}, "B6": {"name": "mRpL52 (protein)", "chain": "MLKITKICLASSATSTAQRSIALTAPRAIDQKWRAAKGLPENPNAFGPLTNLPDYTYLDGRPTPLGANQKRRLIKQQEIATRIVELSGELEFAKQRHERLKANAESEKQRLIRSKLKPKGHFLLKK"}, "B7": {"name": "osk (protein)", "chain": "MAAVTSEFPSKPISYTSTNTSAKTYYLKSVKKRVTTCFQQLRDKLQSSGSFRKSSSSCLNQIFVRSDFSACGERFRKIFKSARKTELPELWKVPLVAHELTSRQSSQQLQVVARLFSSTQISTKEITYNSNSNTSENNMTIIESNYISVREEYPDIDSEVRAILLSHAQNGITISSIKSEYRKLTGNPFPLHDNVTDFLLTIPNVTAECSESGKRIFNLKASLKNGHLLDMVLNQKERTSDYSSGAPSLENIPRAPPRYWKNPFKRRALSQLNTSPRTVPKITDEKTKDIATRPVSLHQMANEAAESNWCYQDNWKHLNNFYQQASVNAPKMPVPINIYSPDAPEEPINLAPPGHQPSCRTQSQKTEPTENRHLGIFVHPFNGMNIMKRRHEMTPTPTILTSGTYNDSLLTINSDYDAYLLDFPLMGDDFMLYLARMELKCRFRRHERVLQSGLCVSGLTINGARNRLKRVQLPEGTQIIVNIGSVDIMRGKPLVQIEHDFRLLIKEMHNMRLVPILTNLAPLGNYCHDKVLCDKIYRFNKFIRSECCHLKVIDIHSCLINERGVVRFDCFQASPRQVTGSKEPYLFWNKIGRQRVLQVIETSLEY"}, "B8": {"name": "CycG (protein)", "chain": "MSVPVRYSSAAAEYAAEVDCELESTLQQQQQLHLQQQYEQYQHYQYQREQDIAYYCQLQAARQQEQLMQQRTSMSSSVMPGLALPQDHQDHPAALLNGPHNNNIGLAMDAHSINAILVDDEQPSTSAQAAAAAAASAGGSAGAGSGSGLGGAIGGGKLANGINRNAEMPTDWMRIADEGRYGTPGAAGLEYQKYEQQQQLEDLAESEAGAVGGASNNNGESSSSLKKLEDQLHALTSDELYETLKEYDVLQDKFHTVLLLPKESRREVTAGGRDGSAYVLRCLKMWYELPSDVLFSAMSLVDRFLDRMAVKPKHMACMSVASFHLAIKQLDLKPIPAEDLVTISQCGCTAGDLERMAGVIANKLGVQMGHAPITSVSYLRIYYALFRNLAKEIGGDFFKFYQQLIKLEELENRLEILMCDVKTTVITPSTLALVLICLHLDFHIKESYTRGSPELKHVFEYILFLQQYMRIPDRVFTCGFSIVSGILSHYNGQNKAPYKQRLVWKLSSRTLRVLRPINRFSSDLPTIEEGIPNALDDGLRSRTESISSEEEEDWPTSPIIPIFEQC"}},
  "assay_in_all_cases": "MAPPIT interaction score (arbitrary units); higher = stronger binary interaction signal, active = hit call of the paper",
  "key": {"CG11961": {"target": "CG11961", "details": "MAPPIT configuration: N-N; pair source set: Lit-BS-16"}, "CG12607": {"target": "CG12607", "details": "MAPPIT configuration: N-N; pair source set: Lit-BS-16"}, "noc": {"target": "noc", "details": "MAPPIT configuration: N-N; pair source set: Curagen_high_conf"}, "CG11983": {"target": "CG11983", "details": "MAPPIT configuration: N-N; pair source set: screen_1"}, "CG12112": {"target": "CG12112", "details": "MAPPIT configuration: N-N; pair source set: RRS"}, "CG12155": {"target": "CG12155", "details": "MAPPIT configuration: N-N; pair source set: Lit-BS-16"}, "Ravus": {"target": "Ravus", "details": "MAPPIT configuration: N-N; pair source set: screen_1"}, "CG12253": {"target": "CG12253", "details": "MAPPIT configuration: N-C; pair source set: screen_3"}, "Hsp70Aa": {"target": "Hsp70Aa", "details": "MAPPIT configuration: N-N; pair source set: Lit-BS-16"}, "CG12268": {"target": "CG12268", "details": "MAPPIT configuration: N-N; pair source set: DPIM"}, "mub": {"target": "mub", "details": "MAPPIT configuration: N-N; pair source set: DPIM"}, "CG12307": {"target": "CG12307", "details": "MAPPIT configuration: N-C; pair source set: screen_3"}, "CG30324": {"target": "CG30324", "details": "MAPPIT configuration: N-C; pair source set: screen_3"}, "en": {"target": "en", "details": "MAPPIT configuration: N-C; pair source set: screen_4"}, "CG5151": {"target": "CG5151", "details": "MAPPIT configuration: N-N; pair source set: Curagen_high_conf"}, "Npl4": {"target": "Npl4", "details": "MAPPIT configuration: N-N; pair source set: Finley_Y2H"}, "PAN3": {"target": "PAN3", "details": "MAPPIT configuration: N-N; pair source set: Finley_Y2H"}, "Sxl": {"target": "Sxl", "details": "MAPPIT configuration: N-N; pair source set: Finley_Y2H"}, "mxt": {"target": "mxt", "details": "MAPPIT configuration: N-N; pair source set: screen_1"}},
  "note": "Values without a mark were called inactive.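 Rule for the calls: active = MAPPIT score above the 99th percentile of random reference set scores in the same batch; inactive = at or below it.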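 Note: HEK293T cells with Epo stimulation, STAT-responsive firefly luciferase reporter, fold induction versus unstimulated cells divided by the larger fold induction of two negative controls lacking either bait or prey.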",
  "data": [
    {"binder": "B1", "values": [
      {"measurement": "MAPPIT interaction score", "setting": "CG11961", "result": -0.0996},
      {"measurement": "MAPPIT interaction score", "setting": "CG12607", "result": 0.262},
      {"measurement": "MAPPIT interaction score", "setting": "noc", "result": 0.249}
    ]},
    {"binder": "B2", "values": [
      {"measurement": "MAPPIT interaction score", "setting": "CG11983", "result": "4.18 (active)"}
    ]},
    {"binder": "B3", "values": [
      {"measurement": "MAPPIT interaction score", "setting": "CG12112", "result": "2.76 (active)"}
    ]},
    {"binder": "B4", "values": [
      {"measurement": "MAPPIT interaction score", "setting": "CG12155", "result": 0.0379},
      {"measurement": "MAPPIT interaction score", "setting": "Ravus", "result": 0.0915}
    ]},
    {"binder": "B5", "values": [
      {"measurement": "MAPPIT interaction score", "setting": "CG12253", "result": 0.332},
      {"measurement": "MAPPIT interaction score", "setting": "Hsp70Aa", "result": "3.5 (active)"}
    ]},
    {"binder": "B6", "values": [
      {"measurement": "MAPPIT interaction score", "setting": "CG12268", "result": -0.169},
      {"measurement": "MAPPIT interaction score", "setting": "mub", "result": 0.103}
    ]},
    {"binder": "B7", "values": [
      {"measurement": "MAPPIT interaction score", "setting": "CG12307", "result": 2.35},
      {"measurement": "MAPPIT interaction score", "setting": "CG30324", "result": 0.362},
      {"measurement": "MAPPIT interaction score", "setting": "en", "result": 0.844}
    ]},
    {"binder": "B8", "values": [
      {"measurement": "MAPPIT interaction score", "setting": "CG12307", "result": 0.375},
      {"measurement": "MAPPIT interaction score", "setting": "CG5151", "result": 0.112},
      {"measurement": "MAPPIT interaction score", "setting": "Npl4", "result": "3.83 (active)"},
      {"measurement": "MAPPIT interaction score", "setting": "PAN3", "result": 0.781},
      {"measurement": "MAPPIT interaction score", "setting": "Sxl", "result": 1.86},
      {"measurement": "MAPPIT interaction score", "setting": "mxt", "result": -0.277}
    ]}
  ]
}
